{
  "source": "PubChem BioAssay AID1918",
  "about": "(Vanderbilt High Throughput Screening Facility, 2009)",
  "note": "In all, about 130,000 compounds went through this assay and about 2,500 (1.9%) were called active. The list comes from a sample in which actives are over-represented; it also holds similar structures and randomly drawn compounds. Unmarked numbers belong to inactive results.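 How the source made its calls: active means signal ratio slope over the read window, or its plate-corrected B-score, at least 3 SD from the plate mean, either direction; inactive means the rest.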",
  "data": [
    {"biological_target": "ATP-sensitive inward rectifier potassium channel 1 (Homo sapiens) (UniProt P48048)", "sequence (P48048 whole entry, looked up)": "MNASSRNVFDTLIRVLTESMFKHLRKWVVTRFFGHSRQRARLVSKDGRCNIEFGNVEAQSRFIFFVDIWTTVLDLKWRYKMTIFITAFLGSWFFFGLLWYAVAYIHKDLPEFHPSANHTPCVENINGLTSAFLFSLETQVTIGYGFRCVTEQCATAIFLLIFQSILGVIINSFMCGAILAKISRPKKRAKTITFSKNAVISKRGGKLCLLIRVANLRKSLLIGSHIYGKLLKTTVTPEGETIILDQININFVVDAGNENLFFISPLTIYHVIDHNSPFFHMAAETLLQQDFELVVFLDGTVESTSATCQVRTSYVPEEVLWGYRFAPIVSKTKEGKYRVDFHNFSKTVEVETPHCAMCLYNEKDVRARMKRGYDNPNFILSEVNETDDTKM", "test": "Kir1.1 channel activity modulation, library screen – cell-based, thallium flux, MLSMR library, primary screen (AID 1918);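 further: B-score of the F/F0 ratio slope over 7 to 12 s after thallium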", "conditions": "Tet-inducible ROMK, thallium flux fluorescence; at 10 µM; actives lie on both sides", "values": [
      {"molecule": "COCCNC(=O)/C(C#N)=C/c1cccc(OCc2ccccc2)c1", "B-score": "-2.75 (active)"},
      {"molecule": "COc1cccc(-c2ccc(SCC(=O)N3CCN(c4ccccc4)CC3)nn2)c1", "B-score": 0.576},
      {"molecule": "CN(C)/C=C(/C(=O)c1ccccc1Cl)S(C)(=O)=O", "B-score": 0.383},
      {"molecule": "Cc1cccc(N(CC(O)CN(C)C)S(=O)(=O)c2ccccc2)c1", "note": "(configuration not stated)", "B-score": 0.476},
      {"molecule": "N#C/C(=C\\c1ccccc1C(F)(F)F)C(=O)Nc1ccccc1F", "B-score": "-4.23 (active)"},
      {"molecule": "COc1cc2c(cc1OC)C(C(C)C)=NC(C)(C)C2", "B-score": -0.0102},
      {"molecule": "CCC1(C)Cc2c(sc3nc(SC)nc(N)c23)CO1", "note": "(configuration not stated)", "B-score": -1.15},
      {"molecule": "CCOC(=O)c1ccc(-c2ccc(C(=O)Nc3cccnc3)o2)cc1", "B-score": 0.149},
      {"molecule": "OCC1(Cc2ccccc2C(F)(F)F)CCN(Cc2cccc3cnccc23)CC1", "B-score": -2.15},
      {"molecule": "O=C1CN(C(=O)COC(=O)c2cnc(Cl)c(Cl)c2)c2ccccc2N1", "B-score": -0.857},
      {"molecule": "CSCCNCc1cn(-c2ccc(F)cc2F)nc1-c1ccccc1C", "B-score": -0.924},
      {"molecule": "O=C(CCS(=O)(=O)Cc1ccccc1)Nc1ccc2c(c1)OCCO2", "B-score": 0.0737},
      {"molecule": "COc1ccc(-c2nc3cnccn3c2NC(C)(C)CC(C)(C)C)cc1O", "B-score": -0.227},
      {"molecule": "CCc1nnc(NC(=O)CSc2nc(SC)ns2)s1", "B-score": -0.0846},
      {"molecule": "O=C(O)c1ccc2c(c1)C(=O)N(c1ccc(/C=C/C(=O)c3ccccc3)cc1)C2=O", "B-score": "-2.93 (active)"},
      {"molecule": "CCOc1cc(/C=C(\\C#N)c2nc(-c3cccs3)c(NC(C)=O)s2)ccc1O", "B-score": "-2.6 (active)"},
      {"molecule": "Cc1ccc2nc(COc3ccc(N(C)S(=O)(=O)c4ccccc4)cc3)cc(=O)n2c1", "B-score": 0.648},
      {"molecule": "CCn1c(/C=C/Nc2ccccc2)[n+](CC)c2ccc(C(=O)OCC(F)(F)F)cc21", "B-score": "-3.51 (active)"},
      {"molecule": "CC(NC(=O)CC1SC(N)=NC1=O)c1ccccc1", "note": "(configuration not stated)", "B-score": "1.24 (active)"},
      {"molecule": "CCCc1ccc(OCC(=O)NNC(=S)NC(=O)c2ccco2)cc1", "B-score": "4.19 (active)"},
      {"molecule": "CCOc1ccccc1C1C(C(=O)OC)=CN(C)C=C1C(=O)OC", "B-score": "-3.43 (active)"},
      {"molecule": "O=C(NC(=S)Nc1ccc(S(=O)(=O)N2CCOCC2)cc1)c1ccccc1[N+](=O)[O-]", "B-score": -0.648},
      {"molecule": "Oc1ccccc1/C=N/n1c(-c2cccs2)n[nH]c1=S", "B-score": 0.503},
      {"molecule": "O=C(NCc1ccc2c(c1)OCO2)c1ccc2c(c1)C(=O)N(CC1CCCO1)C2=O", "note": "(configuration not stated)", "B-score": 0.455},
      {"molecule": "COc1ccc(/C=N/NC(=O)C(C)N(c2ccc(OC)cc2)S(C)(=O)=O)cc1", "note": "(configuration not stated)", "B-score": -0.0127},
      {"molecule": "CCc1cccc2c(=O)c(C(=O)NCCCOC)c[nH]c12", "B-score": 0.0144},
      {"molecule": "CS(=O)(=O)N(Cc1ccccc1Cl)c1ccc(C(=O)NCc2cccnc2)cc1", "B-score": -0.455},
      {"molecule": "N/C(=N\\OC(=O)CCc1ccccc1)c1cccnc1", "B-score": 0.92},
      {"molecule": "Cc1nc2ccccc2nc(=O)c1NNc1ccc([N+](=O)[O-])cc1", "B-score": "3.6 (active)"},
      {"molecule": "O=C(CCC(=O)OCc1ccc(Cl)cc1)Nc1ccccc1", "B-score": 1.21},
      {"molecule": "O=C(CN(C(=O)c1csnn1)c1cccc(F)c1)NCc1ccc(F)cc1", "B-score": 0.442},
      {"molecule": "Cc1ccc(/C=C(\\C#N)C(=O)Nc2cccc3ncccc23)o1", "B-score": -0.963},
      {"molecule": "CN(C)c1cc(-c2ccc(F)cc2)oc(=O)c1Cl", "B-score": 0.334},
      {"molecule": "COc1ccc(-c2[nH]ncc2CN(C)Cc2c(C)n[nH]c2C)c(OC)c1", "B-score": "1.28 (active)"},
      {"molecule": "COc1cc2c(cc1OC)CN(C(=O)c1cc(=O)c3ccccc3o1)CC2", "B-score": 2.64},
      {"molecule": "Cc1ccc(-n2c(O)c(C=Nc3ccc(S(=O)(=O)Nc4ncccn4)cc3)c3ccccc3c2=O)cc1C", "B-score": 0.113},
      {"molecule": "CCOC(=O)C(NC(C)=O)C(=O)Nc1ccc(OC)cc1", "note": "(configuration not stated)", "B-score": 2.1},
      {"molecule": "Cc1cc(/C=C2/NC(=O)NC2=O)c(C)n1-c1cccnc1", "B-score": 0.0128},
      {"molecule": "CC(=O)Nc1ccc(OCCC[n+]2cccc(C(=O)[O-])c2)cc1", "B-score": 0.158},
      {"molecule": "O=C1[C@@H]2C(c3cccnc3)=NO[C@@H]2C(=O)N1c1ccc(Cl)cc1Cl", "B-score": 0.0407},
      {"molecule": "CS(=O)(=O)N(CC(=O)N/N=C/c1ccccn1)c1ccc(Oc2ccccc2)cc1", "B-score": -0.000176},
      {"molecule": "CC1CCN(C(=S)c2cccc(O)c2)CC1", "B-score": 0.17},
      {"molecule": "CC(C(=O)NC1CCCC1)N(c1ccc(Oc2ccccc2)cc1)S(C)(=O)=O", "note": "(configuration not stated)", "B-score": "-3.71 (active)"},
      {"molecule": "O=C(CSc1nnnn1-c1ccc(O)cc1)N1N=C(c2ccc3ccccc3c2)CC1c1ccccc1", "note": "(configuration not stated)", "B-score": 0.13},
      {"molecule": "COc1ccc(/C=N/S(=O)(=O)c2ccccc2)cc1OC", "B-score": -0.975},
      {"molecule": "COC(=O)CN1C(=O)N/C(=C/c2ccc(OC)c(C)c2OC)C1=O", "B-score": 1.31},
      {"molecule": "Cc1cc(C)c2[nH]c(=O)c(C(c3nnnn3Cc3ccc4c(c3)OCO4)N3CCCC3)cc2c1", "note": "(configuration not stated)", "B-score": -1.8}
    ]}
  ]
}
